Assay results as given in PubChem BioAssay (NCI).
About 83,000 compounds went through this panel and 20% of them were active in at least one assay; those are over-represented in the sample as a whole.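 Values shown are percent growth following 48 h exposure of cells in 96-well plates to a single concentration of compound; below 10 was considered active.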 Calls of active or inactive are those of the source.

Tests used:
Assay in all cases: NCI-60 one-dose screen, 48 h (100 = growth as untreated, 0 = no growth, -100 = all killed)
Conditions in all cases: 10 µM
[1] = system: NCI-H23 lung
[2] = system: NCI-H226 lung
[3] = system: HOP-62 NSCLC
[4] = system: NCI-H460 lung
[5] = system: NCI-H522 lung
[6] = system: A549/ATCC NSCLC
[7] = system: 786-0 renal
[8] = system: COLO 205 colon
[9] = system: DU-145 prostate
[10] = system: K-562 leukemia
[11] = system: MALME-3M melanoma
[12] = system: MDA-MB-231 breast
[13] = system: RXF 393 renal
[14] = system: SF-268 CNS
[15] = system: SF-295 CNS
[16] = system: SF-539 CNS
[17] = system: UACC-257 melanoma
[18] = system: M14 melanoma
[19] = system: HOP-92 NSCLC

Measured: growth

Brc1ccc2c(c1)-c1ccccc1C1=NCCN12
active: [1] -8.64% | [2] -14.2% | [3] -24.3% | [4] -47.4% | [5] -61.9% | [6] -18.8% | [7] -32.7% | [8] -54% | [9] -21.1% | [10] 4.71% | [11] -31.5% | [12] -7.62% | [13] -62.6% | [14] -2.39% | [15] -50.7% | [16] -1.45% | [17] -23.9% | [18] -51.8%

CC(CN(C)C)Oc1ccc(OC(C)CN(C)C)c2c1C(=O)c1ccccc1C2=O (stereo not drawn)
active: [8] 3.02%
inactive: [1] 41.6% | [2] 44.5% | [3] 49.3% | [4] 17.2% | [5] 41.1% | [6] 22.5% | [7] 51% | [9] 46.1% | [10] 24.5% | [11] 67.6% | [12] 40.9% | [13] 59.2% | [14] 47.8% | [15] 48.2% | [16] 51% | [17] 72.8% | [18] 56.6%

O=C1/C(=C/c2ccc([N+](=O)[O-])s2)Oc2cc(Cl)ccc21
inactive: [1] 14.7% | [2] 81.2% | [3] 31.6% | [7] 14.3% | [9] 32.2% | [15] 52.1% | [17] 31.7%
active: [4] 1.6% | [5] -78.2% | [6] 4.06% | [8] -28.3% | [10] -8.29% | [11] -49.5% | [12] -71.7% | [13] -49.6% | [14] -59.4% | [16] -10.9% | [18] 2.51%

O=C(CCNC(=O)c1nc(-c2ccccc2)n(-c2ccc(Cl)cc2)n1)NO
inactive: [1] 101% | [2] 96.7% | [3] 83.7% | [4] 104% | [5] 82.4% | [6] 88.6% | [7] 96.2% | [8] 94.8% | [9] 102% | [10] 105% | [11] 97.4% | [12] 102% | [13] 99.6% | [14] 93.9% | [15] 99% | [16] 84.6% | [18] 97%

Cn1cnc([N+](=O)[O-])c1/C=C1\Oc2ccc(Br)cc2C1=O
inactive: [1] 93% | [2] 101% | [3] 100% | [4] 97.3% | [5] 52.7% | [6] 104% | [7] 91.4% | [8] 98% | [9] 91.9% | [10] 67.1% | [11] 96.2% | [12] 91.8% | [13] 102% | [14] 90% | [15] 87.6% | [16] 104% | [17] 84.8% | [18] 95.4%

COc1cc(/C=C2\CCCC3C2=Nc2ccccc2NC3c2cc(OC)c(OC)c(OC)c2)cc(OC)c1OC (stereo not drawn)
active: [1] 8.47% | [2] -38.4% | [3] -3.43% | [4] -12.2% | [5] -6.47% | [6] 5.87% | [7] 1.85% | [8] 0.19% | [9] 4.98% | [10] 5.35% | [11] -34.9% | [13] -49.6% | [15] -10.8% | [18] -0.908%
inactive: [12] 24.1% | [14] 26% | [16] 35.2% | [17] 16.3%

CN(C)c1nc(N)c2nccnc2n1
inactive: [1] 87.9% | [2] 105% | [3] 111% | [4] 108% | [19] 101% | [6] 99.6% | [7] 109% | [8] 100% | [9] 108% | [10] 128% | [12] 108% | [13] 115% | [14] 101% | [15] 84.4% | [16] 105% | [17] 111% | [18] 117%

COc1cc2cc(Oc3ccc(NC(=O)c4cccc(C(F)(F)F)c4)cc3)c(C)nc2cc1OC
active: [15] 8.94%
inactive: [1] 27.1% | [2] 48.1% | [3] 87.1% | [4] 28.3% | [5] 28.9% | [6] 24.1% | [7] 45.4% | [8] 27.2% | [9] 52.9% | [10] 23.8% | [11] 47.5% | [12] 33.3% | [13] 54% | [14] 62.9% | [16] 60% | [17] 44.9% | [18] 16.1%

CCCCN(CCCC)C(=O)[C@H](CC)[C@@H]1CC[C@@H](C)[C@@H]([C@H](C)[C@@H](O)[C@@H](C)C(=O)[C@H](CC)C2O[C@]3(C=CC(=O)[C@]4(CC[C@@](C)([C@H]5CC[C@](O)(CC)[C@H](C)O5)O4)O3)[C@H](C)C[C@@H]2C)O1 (stereo partly drawn)
active: [11] -5.97% | [15] 2.72%
inactive: [1] 25.8% | [2] 15.3% | [3] 42.1% | [4] 19.7% | [5] 13.2% | [6] 30.3% | [7] 47.7% | [8] 21.3% | [9] 84.9% | [10] 24.4% | [12] 46.8% | [13] 47% | [14] 68.6% | [16] 59.6% | [17] 21.3% | [18] 30%

C=CCSC(CC)(CC)C(=O)NC
inactive: [1] 99.4% | [2] 97.8% | [3] 102% | [4] 103% | [5] 86.5% | [6] 94.9% | [7] 104% | [8] 120% | [9] 120% | [10] 98.3% | [11] 115% | [12] 114% | [13] 107% | [14] 112% | [15] 105% | [16] 103% | [17] 92.1% | [18] 103%

COc1cc(/C=C2\CCCC3=C2NC(N)=NC3c2cc(OC)c(OC)c(OC)c2)cc(OC)c1OC (stereo not drawn)
active: [2] -61% | [4] -42.6% | [5] -38% | [6] -28.4% | [7] -20.1% | [8] -0.149% | [9] -9.85% | [10] 6.43% | [11] -42.5% | [13] -88% | [15] -35.3% | [17] -31.1% | [18] -36.1%
inactive: [1] 11.6% | [3] 17.8% | [12] 28.9% | [14] 15.1% | [16] 25.9%

Cc1c2c(nn1C(=O)c1nn(-c3ccc(Cl)cc3)cc1O)-c1ccccc1CC2
inactive: [1] 16.6% | [2] 22% | [3] 23.7% | [6] 21.8% | [7] 21.1% | [9] 24.1% | [12] 38.1% | [13] 31.8% | [14] 33.9% | [18] 27.2%
active: [4] 9.48% | [5] -8.04% | [8] -4.51% | [10] -11.5% | [15] -15.1% | [16] 9.85% | [17] -1.88%

CCC(CC)n1c(C)cc(=O)n1C(CC)CC
inactive: [1] 101% | [2] 99.1% | [3] 96.1% | [19] 99.9% | [5] 106% | [6] 101% | [7] 105% | [8] 115% | [9] 113% | [10] 105% | [11] 142% | [12] 109% | [13] 111% | [14] 100% | [15] 100% | [16] 96.7% | [17] 106% | [18] 110%

O=C(CSc1nnc(-c2ccc(Cl)cc2)o1)Nc1ccc(C(=O)/C=C/c2ccc(Cl)cc2)cc1
inactive: [1] 87.7% | [2] 93.3% | [3] 95.8% | [19] 106% | [5] 86.8% | [6] 95.6% | [7] 99.9% | [8] 117% | [9] 103% | [10] 93.4% | [11] 114% | [12] 104% | [13] 99.1% | [14] 99.7% | [15] 101% | [16] 117% | [17] 98.7% | [18] 104%

Cc1ccc(C(=O)C2C(=O)C3CCC2C3)cc1 (stereo not drawn)
inactive: [1] 94.4% | [2] 99.2% | [3] 99.6% | [19] 98% | [5] 101% | [6] 102% | [7] 104% | [8] 100% | [9] 121% | [10] 102% | [11] 121% | [12] 107% | [13] 109% | [14] 108% | [15] 101% | [16] 106% | [17] 94.1% | [18] 111%

COc1ccc(C(=O)N2C=Cc3ccccc3C2C#N)cc1 (stereo not drawn)
inactive: [1] 95.3% | [2] 87.7% | [3] 89.4% | [19] 102% | [5] 94.2% | [6] 101% | [7] 114% | [8] 105% | [9] 109% | [10] 67.4% | [11] 100% | [12] 86.9% | [13] 90% | [14] 99.9% | [15] 99.2% | [16] 96.8% | [17] 93.7% | [18] 116%

CCOC(=O)c1cc(C(=O)c2cc(OC)c(OC)c(OC)c2)n2ccc(-c3cc[n+](CC(=O)c4cc(OC)c(OC)c(OC)c4)cc3)cc12
inactive: [1] 63.6% | [2] 90.8% | [3] 94.8% | [19] 46.2% | [6] 31.3% | [8] 43.7% | [9] 44.8% | [11] 63.1% | [13] 65.7% | [15] 94.3% | [16] 30.4% | [17] 92.5% | [18] 54.5%
active: [5] -21.5% | [7] -82.3% | [10] -44.5% | [12] -22.8% | [14] -14.5%
